Compound activity as filed in PubChem BioAssay.
In the library only some 2.9% were active in any assay of this set; here they are far more common.
NR1D1 modulator: modulators of Rev-erb alpha DNA binding, primary screen, biochemical, FITC-DNA, fluorescence polarization, uHTS | Nuclear receptor subfamily 1 group D member 1 (Homo sapiens), P20393 | activity, % at 10 µM | Rev-erbα–FITC-DNA binding, 90 min | 370,000 tested, 0.79% active;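 active = activity above about 14%, limit read from the data; passing the limit was not always enough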
Target sequence (P20393 whole entry, looked up): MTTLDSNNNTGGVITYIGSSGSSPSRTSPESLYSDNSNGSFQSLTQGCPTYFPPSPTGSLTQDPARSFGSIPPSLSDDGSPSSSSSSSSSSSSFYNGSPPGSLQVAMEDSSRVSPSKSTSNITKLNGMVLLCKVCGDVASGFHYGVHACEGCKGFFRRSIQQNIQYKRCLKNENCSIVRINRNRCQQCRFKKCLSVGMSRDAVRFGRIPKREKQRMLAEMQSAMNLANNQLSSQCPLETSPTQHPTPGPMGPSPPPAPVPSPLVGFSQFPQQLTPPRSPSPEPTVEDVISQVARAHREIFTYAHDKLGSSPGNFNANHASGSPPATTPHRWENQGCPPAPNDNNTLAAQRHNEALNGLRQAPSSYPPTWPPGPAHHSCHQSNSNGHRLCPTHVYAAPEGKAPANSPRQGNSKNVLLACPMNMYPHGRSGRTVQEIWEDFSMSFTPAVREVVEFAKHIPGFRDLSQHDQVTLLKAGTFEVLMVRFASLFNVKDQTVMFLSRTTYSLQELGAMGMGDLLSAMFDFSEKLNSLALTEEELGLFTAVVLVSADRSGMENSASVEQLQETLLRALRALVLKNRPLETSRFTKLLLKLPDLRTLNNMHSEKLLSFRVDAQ
EP2 mod: EP2 receptor modulators, cAMP readout, primary screen, cell-based, HTRF cAMP, PGE2 stimulation | Prostaglandin E2 receptor EP2 subtype (Homo sapiens), P43116 | EP2-expressing cells, cAMP HTRF FRET, PGE2 co-stimulation | induction, % at 25 µM | 260,000 tested, 0.83% active;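 active = compounds whose cAMP rise, as percent of the full-agonist control response, exceeds 60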;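 note: rat C6 glioma line stably carrying human EP2 under a CMV promoter; the protocol text gives 20 µM as final concentration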
EP2 antag: human EP2 receptor antagonists, primary screen, TR-FRET cAMP, C6 glioma cells; inhibition, % at 25 µM; C6 glioma cells expressing human EP2; cells stimulated with saturating PGE2; AID 1422, 2008; 260,000 tested, 0.52% active;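 active = percent inhibition above 40 after rounding to a whole number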;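 note: rat C6 glioma host cells with rolipram phosphodiesterase inhibitor present; the protocol text gives 20 µM as final concentration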
PG9 binder: binders of HIV-1 gp120 antibody PG9, primary screen, biochemical, TR-FRET; TR-FRET gp120-PG9 antibody binding; inhibition, % at 6.7 µM; 360,000 tested, 0.43% active; in the data active = inhibition above about 8.5%
RAM network inh: inhibitors of the yeast RAM network, primary screen, dse1pr::URA3 reporter, 5-FOA selection; 190,000 tested, 1.8% active; AID 868, 2007; inhibition, % at 50 µM; S. cerevisiae dse1pr::URA3 reporter, 5-FOA growth OD615, 2 d; analog-sensitive cbk1-as2 kinase mutant strain;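 active = inhibition above a set limit, 3 SD over mean compound inhibition, cut at about 8.4% in these data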;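 note: inhibition rescues growth on 5-FOA so higher OD means more RAM inhibition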
SKN-1 block: suppressors of acrylamide-induced Pgst-4::GFP reporter in worms, primary screen, SKN-1 inhibitor project, whole organism, uHTS, GFP/RFP fluorescence ratio, strain VP596; AID 624304, 2012; inhibition, % at 21.8 µM; 360,000 tested, 0.49% active; C. elegans VP596 Pgst-4::GFP/RFP ratio, 24 h;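 active = interference check ratio from 0.5 to 1.5 plus GFP to RFP signal ratio inhibition reaching or exceeding a fixed threshold, cut at about 30% in these data, passing the limit was not always enough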
Each line names hits and unclear results; the compound was inactive in the other large screens; ! = a repeat was not active.

CCCNC(=O)Cn1c(=O)/c(=C\c2ccc(-c3cccc([N+](=O)[O-])c3)o2)s/c1=C\C(=O)C(C)(C)C	RAM network inh 9.4
COCCCN1C(=O)C(=O)/C(=C(\O)c2ccc(C)cc2)C1c1ccc(OC)cc1OC (configuration not stated)	none (no result: NR1D1 modulator, PG9 binder, RAM network inh, SKN-1 block)
COc1cc(C(c2c(C)[nH][nH]c2=O)c2c(C)[nH][nH]c2=O)ccc1OCc1ccc([N+](=O)[O-])cc1	none
O=C(CN1C(=O)c2ccccc2C1=O)[C@@H](O)CN1C(=O)c2ccccc2C1=O	EP2 antag 46 (no result: NR1D1 modulator, PG9 binder, RAM network inh, SKN-1 block)
Cc1ccc2[nH]c(=O)c(CN(Cc3ccccc3Cl)Cc3nnnn3C3CCCC3)cc2c1	EP2 mod 74 (no result: NR1D1 modulator, PG9 binder, RAM network inh, SKN-1 block)
C(=C1c2ccccc2-c2ccccc21)c1ccncc1	SKN-1 block 40 (no result: EP2 mod, EP2 antag, RAM network inh)
CN1CCN(CC(=O)N2CCn3c4c(c5cc(C6CCCCC6)ccc53)CCCC42)CC1 (configuration not stated)	EP2 antag 91 (no result: NR1D1 modulator, PG9 binder)
CCCCOc1ccc(/C=C/C(=O)Nc2ccc([N+](=O)[O-])cc2C)cc1	none
COc1cc(NS(=O)(=O)c2ccc(NC(=S)NC(=O)c3sc4ccccc4c3Cl)cc2)nc(OC)n1	EP2 antag 126
CS(=O)(=O)N(CC(=O)Nc1cccc2ccccc12)c1ccc2c(c1)OCO2	none (no result: NR1D1 modulator, PG9 binder, RAM network inh, SKN-1 block)
C=CCNC(=O)CCC(=O)NNc1nc2ccccc2c2nc(-c3ccccc3)nn12	none
COc1ccc(CC(=O)NCc2ccc3c(c2)cc(C)n3C)cc1	SKN-1 block 49.6
N#CCn1cc(/C=C2\C(=O)NC(=O)N(c3ccc(Cl)cc3)C2=O)c2ccccc21	EP2 antag 84 (no result: NR1D1 modulator, PG9 binder, RAM network inh, SKN-1 block)
COc1ccc(Cl)cc1NC(=O)CSc1nnc2c3c4c(sc3ncn12)CCCC4	none (no result: NR1D1 modulator, PG9 binder, RAM network inh, SKN-1 block)
Cc1cccc(NC(=O)NCCN2CCCCC2)c1	SKN-1 block 38 (no result: EP2 mod, EP2 antag, RAM network inh)
Cc1ccc(-c2cc(C(=O)NC(C)C)no2)cc1	none (no result: NR1D1 modulator, PG9 binder, RAM network inh, SKN-1 block)
O=C(COC(=O)CCCOc1ccc(Cl)cc1Cl)Nc1cccc(Cl)c1	RAM network inh 11
CN(C)c1ncnc2c1ncn2CCn1cnc2c(N(C)C)ncnc21	EP2 antag 46 (no result: RAM network inh)
CCOC(=O)c1c(NC(=O)c2ccccc2C)sc2c1CC(C)(C)OC2	RAM network inh 8.8
O=C(O)CCCC(=O)Nc1cccc(C(=O)Nc2ccccc2C(=O)O)c1	none
CCN(CC)S(=O)(=O)c1ccc2c3c(cccc13)C(=O)N2	none
O=C(c1ccc(F)c(F)c1)N1CCC(c2ccc3c(c2)OCO3)CC1	none (no result: NR1D1 modulator, EP2 antag, PG9 binder, RAM network inh, SKN-1 block)
Cc1c(Cl)c(S(N)(=O)=O)cc(S(N)(=O)=O)c1NC(=O)c1ccc(Cl)cc1	EP2 antag 45 (no result: NR1D1 modulator, PG9 binder, RAM network inh, SKN-1 block)
c1cncc(-c2nc(NCCCN3CCOCC3)c3c4c(sc3n2)CCC4)c1	none
COc1ccc(N(CC(=O)Nc2ccc3c(c2)OCO3)S(C)(=O)=O)cc1	none (no result: NR1D1 modulator, PG9 binder, RAM network inh, SKN-1 block)
CC1=C(C#N)c2nc(N)c(C#N)c(C)c2/C1=C\c1cccc(Cl)c1	EP2 antag 50.3 (no result: NR1D1 modulator, PG9 binder, RAM network inh, SKN-1 block)
COc1ccccc1CN(Cc1cc2c(C)ccc(C)c2[nH]c1=O)Cc1nnnn1Cc1ccco1	SKN-1 block 37
COC(=O)c1ccccc1NC(=O)CCCn1nc([N+](=O)[O-])cc1C	none
CCOC(=O)c1cc2occc2n1Cc1ccc(F)cc1	EP2 mod 85!
COc1ccc2c(c1)sc1nc(-c3ccccc3)cn12	SKN-1 block 37
CCCCOc1ccc(C(=O)N/C(=C\c2cccc([N+](=O)[O-])c2)C(=O)OC(C)C)cc1	RAM network inh 8.8
COc1cccc(/C=C/C(=O)OCC(=O)NCCNC(=O)COC(=O)/C=C/c2cccc(OC)c2)c1	none (no result: EP2 mod, EP2 antag, RAM network inh)
O=C(CN1C(=O)[C@H]2CCCN2C(=O)c2ccccc21)NCc1cccc(Cl)c1	none (no result: NR1D1 modulator, PG9 binder, RAM network inh, SKN-1 block)
O=c1[nH]c(=S)[nH]c2c1CN(CCCN1CCOCC1)CN2	EP2 antag 102 (no result: NR1D1 modulator, PG9 binder, RAM network inh, SKN-1 block)
